From PubChem BioAssay (Tox21)
Where “and” joins values, the source holds several entries; their conditions need not be identical. Equal entries are not always repeated. Records with an inconclusive call do not appear. Entries that show only a call come without a potency. Some compounds were tested as several samples or in several runs, with calls that do not always agree. Calls of active or inactive are those of the source. Unless noted, the call rests on the fitted dose curve; in most records, active means well fitted curve in the direction sought with a large enough effect in the repeat runs; inconclusive means weak or mixed curves; inactive means no such curve, though single readings can be large; an effect the other way counts as inactive or inconclusive.

Experiments:
[1] = qHTS assay to identify small molecule antagonists of the sonic hedgehog signaling (Shh) pathway (AID 1259369; calls by dose curve; further: nearly all actives have a fitted effect of over 45% in size; further: potency means the concentration at half of the fitted maximal effect)
How it was run: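 Read-out is luminescence from a firefly luciferase gene controlled by the Gli1 response element, in 3T3Gli1-Luc cells pre-incubated 4hr then exposed to compounds and conditioned medium for 24hr.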

[2] = molecular target: Estrogen receptor beta (Homo sapiens) (UniProt Q92731); assay: qHTS assay to identify small molecule agonists of the estrogen receptor beta (ER-beta) signaling pathway (AID 1259377; active means well fitted activation curve with a large enough effect in the signal ratio in the repeat runs, not every such curve was filed as active; the % refers to the signal ratio)
Chain of Estrogen receptor beta (Homo sapiens) (Q92731 whole entry, looked up): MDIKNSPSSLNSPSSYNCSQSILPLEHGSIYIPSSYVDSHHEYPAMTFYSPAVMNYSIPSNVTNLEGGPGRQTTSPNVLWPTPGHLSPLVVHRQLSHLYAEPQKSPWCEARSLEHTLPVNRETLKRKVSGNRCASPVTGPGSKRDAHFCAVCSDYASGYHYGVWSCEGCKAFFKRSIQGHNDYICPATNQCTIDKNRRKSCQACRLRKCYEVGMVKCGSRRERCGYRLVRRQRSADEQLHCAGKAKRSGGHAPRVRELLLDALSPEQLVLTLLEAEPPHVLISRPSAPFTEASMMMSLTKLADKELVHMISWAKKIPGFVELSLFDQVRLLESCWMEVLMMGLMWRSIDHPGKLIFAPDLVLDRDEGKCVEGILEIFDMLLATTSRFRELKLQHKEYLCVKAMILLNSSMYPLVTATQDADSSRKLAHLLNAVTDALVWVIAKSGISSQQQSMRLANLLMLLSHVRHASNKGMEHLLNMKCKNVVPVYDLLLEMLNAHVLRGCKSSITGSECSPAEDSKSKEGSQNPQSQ
How it was run: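 HEK293T ER-beta-UAS-bla; 2% charcoal-stripped FBS; cells pre-incubated 6 hr, compound 16 hr, 37C/5% CO2; LiveBLAzer B/G FRET substrate 2 h RT; fluorescence intensity read.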

[3] = molecular target: Estrogen receptor beta (Homo sapiens) (UniProt Q92731); assay: qHTS assay to identify small molecule antagonists of the estrogen receptor beta (ER-beta) signaling pathway (AID 1259378; active means well fitted inhibition curve with a large enough effect in the signal ratio in the repeat runs, not every such curve was filed as active; the % refers to the signal ratio)
How it was run: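 ER-beta-UAS-bla HEK293T (GripTite) cells in 2% charcoal-stripped FBS medium were preincubated 6 hr at 37C, dosed with compound, then stimulated with 1 nM E2 (final) for 16 hr; beta-lactamase reporter read by B/G FRET fluorescence after 2 hr substrate loading.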

[4] = qHTS assay to identify small molecule agonists of the androgen receptor (AR) signaling pathway in the presence of an antagonist - cell viability counter screen (AID 1259379); further: nearly all actives have a fitted effect of over 25% in size; further: potency means the concentration at half of the fitted maximal effect;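 on activity change, negative = cytotoxicity: MDA-kb2 human breast cancer cells carrying an MMTV luciferase reporter; series mostly up to about 92 µM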
How it was run: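 Each compound was tested at 15 concentrations on MDA-kb2 cells in the presence of 3.0uM nilutamide. Viability was measured by CellTiter-Fluor fluorescence after a 16 hr incubation at 37C in a CO2-free atmosphere.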

[5] = qHTS assay to identify small molecule agonists of the estrogen receptor beta (ER-beta) signaling pathway - cell viability counter screen (AID 1259380); further: nearly all actives have a fitted effect of over 30% in size
How it was run: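 Compounds dissolved in DMSO were pin-transferred onto ER-beta-UAS-bla HEK293T cells that had settled 6 hr, and exposure ran 16 hr at 37C. Following the reporter read, CellTiter-Glo luminescence after 30 min at room temperature indicated cytotoxicity.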

[6] = qHTS assay to identify small molecule antagonists of the estrogen receptor beta (ER-beta) signaling pathway - cell viability counter screen (AID 1259382); further: series mostly up to about 92 µM; nearly all actives have a fitted effect of over 55% in size
How it was run: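 CellTiter-Glo ATP luminescence measured after the LiveBLAzer read in the same wells; ER-beta-UAS-bla HEK293T cells, 16 hr compound treatment with 1nM 17-beta-estradiol agonist at 37C, 5% CO2.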

[7] = molecular target: Estrogen receptor (Homo sapiens) (UniProt P03372); assay: qHTS assay to identify small molecule agonists of the estrogen receptor alpha (ER-alpha) signaling pathway in the presence of an antagonist (AID 1259383; calls by dose curve; further: top concentration of the series differs between compounds; nearly all actives have a fitted effect of over 15% in size)
Chain of Estrogen receptor (Homo sapiens) (P03372 whole entry, looked up): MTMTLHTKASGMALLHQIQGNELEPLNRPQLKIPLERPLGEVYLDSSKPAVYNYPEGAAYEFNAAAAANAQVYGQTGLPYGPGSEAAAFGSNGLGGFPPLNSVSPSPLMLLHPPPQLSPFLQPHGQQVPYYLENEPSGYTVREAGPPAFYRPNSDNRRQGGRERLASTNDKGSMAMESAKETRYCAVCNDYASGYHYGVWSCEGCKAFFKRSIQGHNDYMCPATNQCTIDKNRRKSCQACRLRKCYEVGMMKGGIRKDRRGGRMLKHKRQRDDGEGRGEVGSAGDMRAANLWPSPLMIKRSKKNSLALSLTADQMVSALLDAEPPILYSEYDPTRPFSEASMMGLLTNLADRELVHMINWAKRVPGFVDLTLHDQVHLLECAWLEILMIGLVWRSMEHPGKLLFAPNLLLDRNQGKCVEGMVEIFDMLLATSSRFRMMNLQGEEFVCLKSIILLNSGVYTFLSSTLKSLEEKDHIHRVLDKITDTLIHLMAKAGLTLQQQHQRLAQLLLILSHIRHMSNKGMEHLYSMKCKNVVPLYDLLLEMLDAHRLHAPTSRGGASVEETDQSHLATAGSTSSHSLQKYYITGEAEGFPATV
How it was run: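 Luminescent ERE-luciferase reporter, VM7Luc4E2 cells (endogenous ER-alpha); 10.0nM ICI-182,780 final; 15-point compound titration; 22hr at 37C; ONE-Glo, 30min RT.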

[8] = molecular target: Thyrotropin receptor (Homo sapiens) (UniProt P16473); assay: qHTS assay to identify small molecule antagonists of the thyroid stimulating hormone receptor (TSHR) signaling pathway (AID 1259385; calls by dose curve; further: nearly all actives have a fitted effect of over 20% in size)
Chain of Thyrotropin receptor (Homo sapiens) (P16473 whole entry, looked up): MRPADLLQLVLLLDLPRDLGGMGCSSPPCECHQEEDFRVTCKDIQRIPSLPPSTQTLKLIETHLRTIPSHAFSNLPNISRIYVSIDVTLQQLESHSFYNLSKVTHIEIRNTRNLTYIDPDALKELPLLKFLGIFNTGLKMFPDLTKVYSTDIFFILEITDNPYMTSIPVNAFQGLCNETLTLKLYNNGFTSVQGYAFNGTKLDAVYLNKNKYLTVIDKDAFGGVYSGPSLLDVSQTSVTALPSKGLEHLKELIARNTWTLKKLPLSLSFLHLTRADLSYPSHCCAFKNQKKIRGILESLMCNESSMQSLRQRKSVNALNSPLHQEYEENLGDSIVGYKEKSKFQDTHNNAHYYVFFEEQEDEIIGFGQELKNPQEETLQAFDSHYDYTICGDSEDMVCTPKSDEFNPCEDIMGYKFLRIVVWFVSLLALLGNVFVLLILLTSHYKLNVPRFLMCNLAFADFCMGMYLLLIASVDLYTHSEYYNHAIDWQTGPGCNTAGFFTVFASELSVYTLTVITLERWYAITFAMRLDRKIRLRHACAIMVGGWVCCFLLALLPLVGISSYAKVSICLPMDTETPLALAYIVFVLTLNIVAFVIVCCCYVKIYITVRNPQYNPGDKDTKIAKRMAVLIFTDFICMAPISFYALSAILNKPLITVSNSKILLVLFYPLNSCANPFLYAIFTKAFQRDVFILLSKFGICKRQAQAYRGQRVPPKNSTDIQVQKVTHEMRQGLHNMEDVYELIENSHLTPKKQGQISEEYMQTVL
How it was run: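 TSHR-HEK293 cells were plated and held 18 h at 37C/5% CO2, then given compound plus Ro20-1724 and stimulated with TSH at 1.5 ng/mL final. After 30 min at room temperature, cAMP was detected with cAMP-d2/anti-cAMP-cryptate (1 h) by fluorescence.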

[9] = qHTS assay to identify small molecule agonists of the estrogen receptor alpha (ER-alpha) signaling pathway in the presence of an antagonist - cell viability counter screen (AID 1259386);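 further: cells exposed to compounds for 22 h at 37 °C before the viability read; nearly all actives have a fitted effect of over 30% in size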; further: potency means the concentration at half of the fitted maximal effect; on activity change, negative = cytotoxicity: series mostly up to about 92 µM
How it was run: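 Using estrogen-depleted VM7Luc4E2 cells, the 15-concentration compound series was applied together with 10.0nM ICI-182,780 and incubated 22hr at 37C/5% CO2. Cell viability was then scored by CellTiter-Fluor.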

[10] = molecular target: Progesterone receptor (Homo sapiens) (UniProt P06401); assay: qHTS assay to identify small molecule agonists of the progesterone receptor (PR) signaling pathway (AID 1346784; calls by dose curve; further: nearly all actives have a fitted effect of over 30% in size; further: potency means the concentration at half of the fitted maximal effect)
Chain of Progesterone receptor (Homo sapiens) (P06401 whole entry, looked up): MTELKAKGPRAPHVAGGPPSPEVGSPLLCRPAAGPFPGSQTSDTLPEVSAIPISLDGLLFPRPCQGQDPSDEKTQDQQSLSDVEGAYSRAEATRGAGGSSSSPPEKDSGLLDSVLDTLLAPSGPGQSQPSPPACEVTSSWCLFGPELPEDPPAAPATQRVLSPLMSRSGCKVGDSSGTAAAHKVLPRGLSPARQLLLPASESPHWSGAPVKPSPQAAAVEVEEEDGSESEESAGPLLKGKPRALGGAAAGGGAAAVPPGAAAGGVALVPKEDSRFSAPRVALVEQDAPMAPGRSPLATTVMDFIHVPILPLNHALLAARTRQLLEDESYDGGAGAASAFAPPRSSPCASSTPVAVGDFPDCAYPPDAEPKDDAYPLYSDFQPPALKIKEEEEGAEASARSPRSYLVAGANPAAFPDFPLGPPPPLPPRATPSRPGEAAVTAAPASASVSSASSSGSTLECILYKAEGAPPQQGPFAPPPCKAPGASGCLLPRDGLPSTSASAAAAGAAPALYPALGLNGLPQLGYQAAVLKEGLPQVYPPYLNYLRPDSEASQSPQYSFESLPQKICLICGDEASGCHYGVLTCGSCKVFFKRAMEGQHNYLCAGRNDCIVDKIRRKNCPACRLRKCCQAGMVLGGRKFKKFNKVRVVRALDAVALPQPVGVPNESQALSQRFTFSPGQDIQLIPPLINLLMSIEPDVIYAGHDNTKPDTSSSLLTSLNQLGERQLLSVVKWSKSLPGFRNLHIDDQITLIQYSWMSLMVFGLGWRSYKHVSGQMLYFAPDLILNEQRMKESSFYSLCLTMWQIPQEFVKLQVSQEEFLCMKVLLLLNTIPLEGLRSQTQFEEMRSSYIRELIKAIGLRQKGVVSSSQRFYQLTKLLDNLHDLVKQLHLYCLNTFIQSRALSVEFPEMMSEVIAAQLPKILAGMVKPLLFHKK
How it was run: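 Beta-lactamase reporter read-out: after 16 hr compound treatment at 37C and a further 2 hr at room temperature with LiveBLAzer B/G FRET substrate, fluorescence was measured in PR-UAS-bla HEK 293T cells grown in 2% charcoal-stripped serum.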

[11] = molecular target: Progesterone receptor (Homo sapiens) (UniProt P06401); assay: qHTS assay to identify small molecule antagonists of the progesterone receptor (PR) signaling pathway (AID 1346795; active means well fitted inhibition curve with a large enough effect in the signal ratio in the repeat runs, not every such curve was filed as active; the % refers to the signal ratio)
How it was run: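 Read-out is fluorescence from the LiveBLAzer B/G FRET substrate, cleaved by a UAS-controlled beta-lactamase in PR-UAS-bla HEK293T cells after 16 hr exposure to compound plus 1 nM promegestone (final), followed by 2 hr at room temperature.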

[12] = qHTS assay to identify small molecule antagonists of the progesterone receptor (PR) signaling pathway - cell viability counter screen (AID 1346798);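 further: HEK293T PR-UAS-bla cells stimulated with the agonist R5020; series mostly up to about 92 µM; nearly all actives have a fitted effect of over 50% in size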
How it was run: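 HEK293T PR-UAS-bla, 2% charcoal-stripped FBS; 4 hr pre-plate; cpd + R5020, 16 h 37C; LiveBLAzer read first; then CellTiter-Glo 30 min RT, luminescence.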

[13] = qHTS assay to identify small molecule agonists of the progesterone receptor (PR) signaling pathway - cell viability counter screen (AID 1346799; calls by dose curve; further: nearly all actives have a fitted effect of over 45% in size)
How it was run: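 Luminescence from CellTiter-Glo, added after the beta-lactamase FRET read in the same wells, gave cytotoxicity in PR-UAS-bla HEK293T cells treated with compounds for 16 hr at 37C.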

[14] = qHTS assay to identify small molecule antagonists of the TGF-beta/Smad signaling pathway - cell viability counter screen (AID 1346824); further: nearly all actives have a fitted effect of over 50% in size; further: potency means the concentration at half of the fitted maximal effect
How it was run: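 SBE-bla HEK 293T cells were plated overnight at 37 C, then given compounds in DMSO plus TGF-beta1 (added as 0.25 ng/mL solution) for 5 hr. After the bla read, CellTiter-Glo was added to the same wells and luminescence read after 30 min at room temperature.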

[15] = qHTS assay to identify small molecule agonists of the TGF-beta/Smad signaling pathway (AID 1346859; active means well fitted activation curve with a large enough effect in the signal ratio in the repeat runs, not every such curve was filed as active; the % refers to the signal ratio; further: series mostly up to about 77 µM)
How it was run: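 SBE-bla HEK 293T, 4,000 cells/well, plated o/n; cpd in DMSO, 5 hr, 37 C/5% CO2; B/G FRET substrate 2 hr RT; ex 405, em 460/530 nm.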

[16] = molecular target: Thyrotropin-releasing hormone receptor (Homo sapiens) (UniProt P34981); assay: qHTS assay to identify small molecule antagonists of the thyrotropin-releasing hormone receptor (TRHR) signaling pathway (AID 1346877; active means well fitted inhibition curve with a large enough effect in the repeat runs, not every such curve was filed as active; further: series mostly up to about 51 µM)
Chain of Thyrotropin-releasing hormone receptor (Homo sapiens) (P34981 whole entry, looked up): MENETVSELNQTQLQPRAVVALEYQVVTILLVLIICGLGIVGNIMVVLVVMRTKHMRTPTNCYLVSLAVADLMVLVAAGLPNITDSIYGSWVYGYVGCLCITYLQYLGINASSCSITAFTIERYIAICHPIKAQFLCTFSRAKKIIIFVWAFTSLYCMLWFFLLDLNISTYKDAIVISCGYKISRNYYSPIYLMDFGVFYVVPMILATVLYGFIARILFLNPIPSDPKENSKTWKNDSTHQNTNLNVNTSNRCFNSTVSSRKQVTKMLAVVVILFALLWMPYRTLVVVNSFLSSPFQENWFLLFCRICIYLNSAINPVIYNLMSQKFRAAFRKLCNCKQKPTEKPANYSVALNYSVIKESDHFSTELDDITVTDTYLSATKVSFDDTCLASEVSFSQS
How it was run: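 Calcium signal in dye-loaded TRHR/HEK293 cells; compounds added 5 min before TRH (1 nM final); fluorescence monitored 3 min at 1 s steps.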

[17] = molecular target: Thyrotropin-releasing hormone receptor (Homo sapiens) (UniProt P34981); assay: qHTS assay to identify small molecule agonists of the thyrotropin-releasing hormone receptor (TRHR) signaling pathway (AID 1346891; calls by dose curve; further: series mostly up to about 58 µM)
How it was run: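 Intracellular calcium rise, read as fluorescence every second for 3 min, served as the agonist signal in dye-loaded HEK293 cells expressing TRHR; each compound ran at 15 concentrations in triplicate.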

[18] = qHTS assay to identify small molecule agonists or antagonists of the thyroid stimulating hormone receptor (TSHR) signaling pathway - wild type cell line counter screen (AID 1259384; calls by dose curve; further: potency means the concentration at half of the fitted maximal effect)
How it was run: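 Wild-type HEK293 cells were plated 18 h at 37 C/5% CO2, pin-dosed with compound plus Ro20-1724 medium, held 30 min at room temperature, then given cAMP-d2 and anti-cAMP-cryptate; fluorescence was read after 1 h. Fifteen concentrations, triplicate.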

[19] = qHTS assay to identify small molecule agonists of the TGF-beta/Smad signaling pathway - cell viability counter screen (AID 1346829); further: top concentration of the series differs between compounds; nearly all actives have a fitted effect of over 45% in size
How it was run: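 CellTiter-Glo luminescence readout; SBE-bla HEK 293T cells, overnight plating, compound 5 hr at 37 C/5% CO2, then bla substrate 2 hr RT, then CellTiter-Glo 30 min RT.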

CCCCCCCCCCCCO
Potency [1]: inactive and 60.4 µM (active) | Potency [2]: inactive | Potency [3]: inactive | Potency [4]: inactive | Potency [5]: inactive | Potency [6]: inactive | Potency [7]: inactive | Potency [8]: inactive | Potency [9]: inactive | Potency [10]: inactive | Potency [11]: inactive | Potency [12]: inactive | Potency [13]: inactive | Potency [14]: inactive | outcome [15]: inactive | Potency [16]: inactive | Potency [17]: inactive

O=[Se](O)O
Potency [1]: inactive | Potency [2]: inactive | Potency [3]: inactive | Potency [4]: 8.64 µM (active) | activity change, negative = cytotoxicity [5]: 1.8% [at 19 µM] (inactive) | Potency [6]: inactive | Potency [7]: inactive | Potency [18]: inactive | Potency [8]: inactive | Potency [9]: 38.6 µM (active) | activity change, negative = cytotoxicity [9]: 10.8% [at 19 µM] (inactive) | Potency [10]: inactive | Potency [11]: inactive | Potency [12]: inactive | Potency [13]: inactive | Potency [14]: 2.46 µM (active) | viability change, negative = cytotoxic [14]: 0.606% [at 15.8 µM] (inactive) | activation [15]: -0.714% [at 15.8 µM] (inactive) | Potency [17]: inactive

COC(=O)C(C)Oc1ccc(Oc2ncc(C(F)(F)F)cc2Cl)cc1 (stereo not drawn)
Potency [1]: inactive and 30.6 µM (active) | Potency [2]: inactive | Potency [3]: inactive | Potency [4]: inactive | Potency [5]: inactive | Potency [6]: inactive | Potency [7]: inactive | Potency [18]: inactive | Potency [8]: inactive | Potency [9]: inactive | Potency [10]: inactive | Potency [11]: inactive | Potency [12]: inactive | Potency [13]: inactive | Potency [14]: inactive | Potency [19]: inactive | outcome [15]: inactive | Potency [16]: inactive | Potency [17]: inactive

Brc1nc2ccccc2s1
Potency [1]: inactive | Potency [2]: inactive | Potency [3]: inactive | Potency [4]: inactive | Potency [5]: inactive | Potency [6]: inactive | Potency [7]: inactive | Potency [18]: inactive | Potency [8]: inactive | Potency [9]: inactive | Potency [10]: inactive | Potency [11]: inactive | Potency [12]: inactive | Potency [13]: inactive | Potency [14]: inactive | Potency [19]: inactive | outcome [15]: inactive | Potency [16]: inactive | Potency [17]: inactive

CCCCCCC(C)O (stereo not drawn)
Potency [1]: inactive | Potency [2]: inactive | Potency [3]: inactive | Potency [4]: inactive | Potency [5]: inactive | Potency [6]: inactive | Potency [7]: inactive | Potency [9]: inactive | Potency [10]: inactive | Potency [11]: inactive | Potency [12]: inactive | Potency [13]: inactive | Potency [14]: inactive | Potency [19]: inactive | outcome [15]: inactive | Potency [16]: inactive | Potency [17]: inactive

O=C1CCc2ccccc2O1
Potency [1]: inactive | Potency [2]: inactive | Potency [3]: inactive | Potency [4]: inactive | Potency [5]: inactive | Potency [6]: inactive | Potency [7]: inactive | Potency [18]: inactive | Potency [8]: inactive | Potency [9]: inactive | Potency [10]: inactive | Potency [11]: inactive | Potency [12]: inactive | Potency [13]: inactive | Potency [14]: inactive | Potency [19]: inactive | outcome [15]: inactive | Potency [16]: inactive | Potency [17]: inactive

CNC[C@H](O)c1ccc(O)c(O)c1
Potency [1]: 17.2 µM (active) | activity change, negative = inhibition [1]: -2.86% [at 19 µM] (inactive) | Potency [4]: inactive | Potency [5]: inactive | Potency [6]: inactive | Potency [7]: inactive | Potency [18]: 1.66 µM (active) and 111 nM (active) | Potency [8]: inactive | activity change, negative = cytotoxicity [9]: -2.01% [at 19 µM] (inactive) | Potency [10]: 4.33 µM (active) | activation [10]: -0.635% [at 19 µM] (inactive) | Potency [11]: inactive | Potency [12]: inactive | Potency [13]: inactive | Potency [14]: inactive | Potency [19]: inactive | outcome [15]: inactive | Potency [17]: inactive
